Measured values from the supplement of paper PMC3545927.
The other results are listed elsewhere or left out. The true hit rate is not given.

Target: furin, P09958
Experiment: furin cleavage Z-score vs untreated control; higher = more cleavage, active = 3.5 or more, inactive = 1 or less, 8 variable residues between constant flanks
Procedure, shortened: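 In 50 mM HEPES pH 7.5 with CaCl2 and NaCl, purified furin was incubated with bead-anchored 8-mer peptide–cDNA fusions at 1:10 enzyme:substrate in 0.01 ml. Incubation times were 7.5, 15 and 30 min. DNA set free by cleavage was adapter-tagged by PCR and sequenced, with read counts taken as abundance. Log counts relative to furin-free reactions, after lowess adjustment and median absolute deviation scaling, form the cleavage Z-score.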

furin, P09958, sequence (P09958 whole entry): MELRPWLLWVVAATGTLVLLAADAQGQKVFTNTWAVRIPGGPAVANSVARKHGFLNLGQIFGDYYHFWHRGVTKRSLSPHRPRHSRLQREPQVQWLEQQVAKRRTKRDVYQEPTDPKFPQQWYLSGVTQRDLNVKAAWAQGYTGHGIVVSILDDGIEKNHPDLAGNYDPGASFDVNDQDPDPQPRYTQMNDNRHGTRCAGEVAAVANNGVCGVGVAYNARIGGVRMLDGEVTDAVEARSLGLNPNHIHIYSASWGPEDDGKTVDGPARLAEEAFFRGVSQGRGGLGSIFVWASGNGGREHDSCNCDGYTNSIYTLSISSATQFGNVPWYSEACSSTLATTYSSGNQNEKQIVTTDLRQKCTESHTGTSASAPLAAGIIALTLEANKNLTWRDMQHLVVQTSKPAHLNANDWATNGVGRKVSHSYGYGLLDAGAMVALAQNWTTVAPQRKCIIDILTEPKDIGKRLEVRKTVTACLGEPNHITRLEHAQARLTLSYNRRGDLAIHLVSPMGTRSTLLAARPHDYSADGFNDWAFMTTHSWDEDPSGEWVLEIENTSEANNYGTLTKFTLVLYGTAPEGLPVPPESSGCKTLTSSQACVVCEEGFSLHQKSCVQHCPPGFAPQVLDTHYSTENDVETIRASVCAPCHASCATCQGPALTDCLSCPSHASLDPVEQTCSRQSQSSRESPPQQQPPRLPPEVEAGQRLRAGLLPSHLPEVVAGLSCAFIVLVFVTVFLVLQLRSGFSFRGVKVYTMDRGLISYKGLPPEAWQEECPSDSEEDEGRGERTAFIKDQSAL

Sequence | furin cleavage Z-score (7.5 min) | furin cleavage Z-score (15 min) | furin cleavage Z-score (30 min)
CAAGVGIYLLAGNASASA [HC1661] | -0.0484 (inactive) | -0.628 (inactive) | 0.389 (inactive)
CARLHGLSAFAGNASASA [HC1603] | -0.521 (inactive) | -1.08 (inactive) | 0.0737 (inactive)
CAFTPCSGSWAGNASASA [HC1827] | -0.899 (inactive) | -0.656 (inactive) | -0.511 (inactive)
CACEMEECSQAGNASASA [HC1800] | -0.225 (inactive) | 0.44 (inactive) | -0.298 (inactive)
CARLRKGCGAAGNASASA [FS-2157] | -0.162 (inactive) | 0.798 (inactive) | -0.0332 (inactive)
CAGKVLIDILAGNASASA [HC1083] | -0.625 (inactive) | -0.337 (inactive) | -0.826 (inactive)
CAAPRRLRRAAGNASASA [FS-7] | 6.44 (active) | 6.75 (active) | 5.94 (active)
CALEGRRKRAAGNASASA [FS-938] | 9.45 (active) | 10.2 (active) | 8.2 (active)
CAQKGRVRRAAGNASASA [FS-78] | 11.9 (active) | 10.5 (active) | 7.65 (active)
CAGKVRLRRAAGNASASA [FS-655] | 8.27 (active) | 7.38 (active) | 7.81 (active)
CARGVAKAVDAGNASASA [HC754] | -0.917 (inactive) | 0.591 (inactive) | 0.29 (inactive)
CALWILQASLAGNASASA [HC610] | -0.000456 (inactive) | 2.88 | 1.52
CADCNTCVTQAGNASASA [HC887] | 0.505 (inactive) | -0.795 (inactive) | -0.033 (inactive)
CAEVPCHCPSAGNASASA [HC2380] | -0.21 (inactive) | 0.0658 (inactive) | -0.42 (inactive)
CASTPCSAHRAGNASASA [HC2573] | 0.385 (inactive) | 0.166 (inactive) | 1.63
CAGMGRVRRAAGNASASA [FS-27] | 11.2 (active) | 10.9 (active) | 10 (active)
CAYLNRYKRAAGNASASA [FS-635] | 8.98 (active) | 9.12 (active) | 5.24 (active)
CALEGRVRRAAGNASASA [FS-268] | 10.4 (active) | 10.8 (active) | 9.36 (active)
CAWLKRRKRAAGNASASA [FS-1181] | 11.7 (active) | 10.8 (active) | 7.39 (active)
CAVLKEVKAAAGNASASA [HC1404] | -0.975 (inactive) | 0.455 (inactive) | -0.678 (inactive)
CATIASPKGPAGNASASA [HC705] | -0.242 (inactive) | -0.653 (inactive) | -1.2 (inactive)
CACGKYLFNWAGNASASA [HC1631] | -0.792 (inactive) | -0.758 (inactive) | -0.511 (inactive)
CAPVENLETTAGNASASA [HC759] | 0.416 (inactive) | 0.844 (inactive) | 0.545 (inactive)

Sequence | furin cleavage Z-score (7.5 min) | furin cleavage Z-score (15 min) | furin cleavage Z-score (30 min)
CAYDVVCCSMAGNASASA [HC2109] | 0.403 (inactive) | -1.03 (inactive) | -0.733 (inactive)
CAPEGRRKRTAGNASASA [FS-1042] | 7.2 (active) | 9.98 (active) | 7.54 (active)
CAPEGRTWAQAGNASASA [HC196] | 0.395 (inactive) | -0.56 (inactive) | -1.92 (inactive)
CAVDAETHVTAGNASASA [HC351] | -2.06 (inactive) | -2.12 (inactive) | -1.23 (inactive)
CARRVRSYGQAGNASASA [FS-2084] | 2.55 | 4.27 (active) | 5.55 (active)
CARRKRLPEMAGNASASA [FS-1778] | 0.399 (inactive) | 0.463 (inactive) | -1.64 (inactive)
CARRKREVQMAGNASASA [FS-2779] | 6.69 (active) | 7.05 (active) | 7 (active)
CARRKREKTQAGNASASA [FS-3165] | 5.81 (active) | 8.48 (active) | 5.8 (active)
CALSKRSLRDAGNASASA [FS-1373] | 4 (active) | 8.19 (active) | 6.86 (active)
CAVSKGWRLLAGNASASA [HC670] | 0.0516 (inactive) | -0.975 (inactive) | -0.799 (inactive)
CAWGENDTDVAGNASASA [HC425] | -1.56 (inactive) | -0.446 (inactive) | -2.12 (inactive)
CALDGVRLHRAGNASASA [HC1223] | -1.06 (inactive) | 0.461 (inactive) | -0.00108 (inactive)
CALVVTSTWVAGNASASA [HC2145] | -0.711 (inactive) | -0.969 (inactive) | -0.561 (inactive)
CAEVWTSTWVAGNASASA [HC2188] | 0.933 (inactive) | 0.313 (inactive) | 0.822 (inactive)
CATEPCSGSWAGNASASA [HC1852] | -0.934 (inactive) | -0.739 (inactive) | -1.88 (inactive)
CALSKRLGRSAGNASASA [FS-1644] | 9.63 (active) | 10.3 (active) | 7.46 (active)
CARPVRDDSVAGNASASA [FS-3029] | 0.58 (inactive) | -0.207 (inactive) | -0.229 (inactive)
CARRKRSIEEAGNASASA [FS-2230] | 9.81 (active) | 9.11 (active) | 9.55 (active)
CARRKRSPTQAGNASASA [FS-2069] | 11.3 (active) | 13.3 (active) | 8.55 (active)
CALRKRDVSVAGNASASA [FS-1676] | 4.02 (active) | 6.7 (active) | 7 (active)
CALKKRIKSVAGNASASA [FS-2123] | -0.488 (inactive) | -0.595 (inactive) | 0.647 (inactive)
CAEVPCHRLSAGNASASA [HC2385] | 0.65 (inactive) | 0.937 (inactive) | 2.67
